ALDH1A1 block – ALDH1A1 (human) enzyme inhibition; Purified ALDH1A1, NADH fluorescence, propionaldehyde substrate; 220,000 compounds, 7.3% hits; P00352; Potency, µM (doses to about 75.3 µM), actives largely listed as inhibitors
Target sequence (P00352 whole entry, looked up): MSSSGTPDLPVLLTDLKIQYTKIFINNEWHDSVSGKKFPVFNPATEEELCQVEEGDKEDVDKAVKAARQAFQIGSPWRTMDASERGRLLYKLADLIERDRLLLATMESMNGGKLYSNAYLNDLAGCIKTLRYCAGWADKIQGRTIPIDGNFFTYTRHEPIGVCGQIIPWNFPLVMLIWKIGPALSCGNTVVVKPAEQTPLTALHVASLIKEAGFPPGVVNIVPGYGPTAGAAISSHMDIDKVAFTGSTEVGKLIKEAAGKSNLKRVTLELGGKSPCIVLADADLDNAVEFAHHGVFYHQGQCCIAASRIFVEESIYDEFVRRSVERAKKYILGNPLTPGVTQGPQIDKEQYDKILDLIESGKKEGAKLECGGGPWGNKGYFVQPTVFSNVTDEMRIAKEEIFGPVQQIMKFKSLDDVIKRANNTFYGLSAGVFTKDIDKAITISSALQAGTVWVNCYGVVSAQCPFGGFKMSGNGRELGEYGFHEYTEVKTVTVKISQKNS
HPGD inh – inhibitors of human 15-hydroxyprostaglandin dehydrogenase (HPGD) | purified HPGD, NADH fluorescence kinetic, PGE2 substrate | 150,000 compounds, 4.3% hits | Potency, µM, usual class: inhibitors
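NADH formation kinetics: reaction with 30 uM PGE2 and 1 mM NAD+ (final), 20 nM enzyme, Tris-HCl pH 8 with Tween 20, after 15 min compound preincubation at room temperature. Fluorescence change, last versus first of five reads.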
IMPase inh – IMPase inhibition in cells; CHO-M1 cells, IP1 accumulation, HTRF TR-FRET ratio; 120,000 tested, under 10 active; AID 901; inhibition (IP1 accumulation), % at 46.1 µM; P97697; active = well fitted curve in the direction sought with a large enough effect in the signal ratio, not every such curve was filed as active; inconclusive = small, poorly fitted or top-dose-only effect, or a change in a side signal; inactive = no such curve, though single readings can be large or run the other way; the % refers to the signal ratio;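 also: cells stimulated with carbachol in lithium chloride buffer; higher means more IMPase inhibition seen as more IP1 and lower FRET ratio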
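Cellular IMPase inhibition is scored as a rise in cytosolic IP1, detected by competitive TR-FRET between d2-labelled IP1 and a europium anti-IP1 antibody. M1-expressing CHO cells were stimulated with carbachol for 30 min at 37C, with lithium (50 mM LiCl) present in the buffer.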
Numbers stand for hits; . = inactive; ? = inconclusive; / = no result given; [ ] = another dose, or the depositor's remark. Sampled rows, rich in hits. Any-hit rate of the full collection: about 9%. Unless noted, calls follow the shape of the dose curve; as a rule, active = well fitted inhibition curve with a large enough effect (not every such curve was filed as active); inconclusive = small, poorly fitted or top-dose-only effect, or another doubt; inactive = no such curve, though single readings can be large or run the other way.

SMILES	ALDH1A1 block	HPGD inh	IMPase inh
Cc1ccc(S(=O)(=O)NNC(=O)C2CCN(Cc3ccccc3)CC2)cc1	.	.	.
O=c1cnc2cnc(Nc3ccccc3)nc2n1C1CC1	.	/	/
c1ccc(-c2cc(-c3cc(-c4ccccn4)[nH]n3)n[nH]2)nc1	.[13.5 µM]	.	/
Cc1ncc(S(=O)(=O)c2ccccc2)c(-c2ccccc2)n1	.	.	.
COc1ccc(Cc2nnc(SCC(=O)N3CCCC(C)C3)o2)cc1 (stereo unspecified)	0.89µM	/	/
CC1CCN(S(=O)(=O)N2CCC(C(=O)NC3CCCC3)CC2)CC1	.	/	/
COc1ccc(-n2cc(CN(C)C(C)c3ccncn3)c(-c3cccc(F)c3)n2)cc1 (stereo unspecified)	25µM	/	/
C=CCOc1cccc(C2C(C(=O)c3ccco3)=C(O)C(=O)N2Cc2ccncc2)c1 (stereo unspecified)	?	.	.
Cc1ccc2nc(SCC(=O)N3CCN(C(=O)c4ccco4)CC3)[nH]c2c1	?	.	.
CCn1c2ccccc2c2cc(/C=N/n3cn[nH]c3=S)ccc21	22µM	16µM	.
O=C(COC(=O)c1ccc([N+](=O)[O-])s1)NC(=O)NCc1ccccc1	7.1µM	/	/
COc1ccc(C2N=C(Nc3ccc(C)cc3)Nc3nc(C)cc(=O)n32)cc1 (stereo unspecified)	.	.	.
CCc1c(C)sc(NC(=O)c2ccco2)c1C(=O)N1CCCCC1	25.1µM	.	.
C/C(=N\O)C(=O)C(CN1CCCCC1)CN1CCCCC1	1.58µM	?	.
COc1ccc[nH]c1=O	.	.	.
CCOC(=O)C1CCCN(C(=O)CC(c2ccccc2)c2ccccc2)C1 (stereo unspecified)	.	28.2µM	.
Nc1c(C(=O)Nc2ccccc2)sc2nc3c(c(-c4ccco4)c12)CCC3	.	.	?
COC(=O)[C@@]1(Cc2ccccc2)[C@H]2c3cc(C(=O)N4CCCC4)n(Cc4c(CO)[nH]cc(C)c4=O)c3C[C@H]2CN1C(=O)c1ccccc1	.	.	/
CC1CCCC(C)N1C(=O)CSCc1ccc(Cl)cc1 (stereo unspecified)	22.4µM	.	.
Cc1cc(C)cc(NC(=O)CCCn2c3ccccc3c(=O)c3ccccc32)c1	/	/	.
O=C(O)CCSc1nc2ccccc2s1	25µM	?	.
CC1Cc2ccccc2N1C(=O)CSc1nc2ccccc2s1 (stereo unspecified)	.	.	.
CC[C@H](C)[C@H](NC(=O)[C@H](C)NC(=O)[C@H](CC(N)=O)NC(=O)[C@H](CCCCN)NC(=O)[C@H](Cc1ccccc1)NC(=O)[C@H](CC(C)C)NC(=O)[C@@H](NC(=O)[C@@H](NC(=O)[C@H](CC(C)C)NC(=O)[C@@H]1CCCN1C(=O)[C@@H](NC(=O)[C@H](CCC(N)=O)NC(=O)[C@H](CO)NC(=O)[C@H](CCCCN)NC(=O)[C@H](CCC(=O)O)NC(=O)[C@H](CO)NC(=O)[C@@H](NC(=O)[C@H](CCSC)NC(=O)[C@H](Cc1ccccc1)NC(=O)CNC(=O)CNC(=O)[C@@H](N)Cc1ccc(O)cc1)[C@@H](C)O)[C@@H](C)O)C(C)C)[C@@H](C)O)C(=O)N[C@H](C(=O)N[C@@H](CCCCN)C(=O)N[C@@H](CC(N)=O)C(=O)N[C@@H](C)C(=O)N[C@@H](Cc1ccc(O)cc1)C(=O)N[C@@H](CCCCN)C(=O)N[C@@H](CCCCN)C(=O)NCC(=O)N[C@@H](CCC(=O)O)C(=O)O)[C@@H](C)CC	.	/	/
COc1cccc(C2C(C(=O)/C=C/c3ccco3)=C(O)C(=O)N2CCN2CCOCC2)c1 (stereo unspecified)	.	/	/
CCOC(=O)c1c(NC(=O)c2cccs2)sc(C(=O)N(C)C)c1C	22µM	16µM	.
SMILES	ALDH1A1 block	HPGD inh	IMPase inh
NCCC[C@@](N)(C(=O)O)C(F)F	/	/	.
COc1ccc(CCC(=O)N2CC(C)OC(C)C2)cc1 (stereo unspecified)	.	.	.
Cc1cc(C)c(NC(=O)COC(=O)c2ccc([N+](=O)[O-])s2)c(C)c1	.	.	/
Cn1c(=O)c2c(ncn2CC(=O)Nc2cc(Cl)c(Cl)cc2Cl)n(C)c1=O	.	.	.
Cc1ccc(Nc2nc3ccccc3s2)cc1	.	.	/
Cc1cc(NC(=O)C2CCCC2)nc2c1c(=O)oc1ccccc12	14.1µM	.	.
CCCn1c(=O)c2ccccc2n2c(SCC(=O)N3CCc4ccccc4C3)nnc12	.	.	.
CCOc1ccc(N2C(=O)/C(=C/c3cccs3)N(CC(=O)OC)C2=S)cc1	.	.	.
CCN(CC)S(=O)(=O)c1cccc(-c2nnc(SC(C)C#N)n2Cc2ccccc2)c1 (stereo unspecified)	7.9µM	.	.
Cc1ccc(S(=O)(=O)N(Cc2ccc(Cl)cc2)c2ccccc2C(=O)NCc2ccco2)cc1	.	/	.
O=C(CCN1C(=O)c2ccccc2S1(=O)=O)Nc1ccc2c(c1)OCCO2	6.3µM	.	.
O=C(COc1ccccc1)N1CCN(c2nnc(-c3ccccc3)c3ccccc23)CC1	.	/	.
CCOc1ccccc1-n1nnnc1SCC(=O)Nc1cc(C)on1	8.91µM	.	?
CC(=O)N1CCN(C(=S)c2ccc(Cl)cc2)CC1	18µM	25µM	.
COc1ccc(C(=O)CSc2nnc(-c3ccccn3)n2Cc2ccco2)cc1	22µM	/	.
Fc1ccc(N2CCN(C(=S)NCC3CCCO3)CC2)cc1 (stereo unspecified)	.	/	/
COC(=O)COc1ccc(-n2cnnn2)cc1	.	/	/
CCOc1ccccc1OCC(=O)NC1CCCCC1	.	.	.
CC(C)(C)C(=O)NC(NC(=S)Nc1sc2c(c1C#N)CCCC2)C(Cl)(Cl)Cl (stereo unspecified)	6.31µM	?	?
COc1ccc(C2COc3c(ccc(O)c3OC)C2)c(OC)c1O (stereo unspecified)	.	.	/
Oc1ccccc1-c1csc(-c2ccccc2)n1	.	/	/
N#CCc1nc(CSc2nc3ccccc3s2)cs1	?	25µM	.
NC(=O)c1c(NC(NC(=O)c2ccco2)(C(F)(F)F)C(F)(F)F)sc2c1CCCC2	32µM	.	.
C=CCOc1c(Br)cc(CNc2ccc(NC(=O)C(C)C)c(OC)c2)cc1OCC	?	.	/
COc1ccc(N(CC(=O)NC2CCCC2)C(=O)Cn2nnc(-c3ccc(C)cc3)n2)cc1	.	.	.
SMILES	ALDH1A1 block	HPGD inh	IMPase inh
O=C(Nc1ccc(Cl)c(Cl)c1)N1CC=CCC1	.	?	.
O=C(CCc1nnc(Cc2c[nH]c3ccccc23)o1)NCC1CC12CCCCC2 (stereo unspecified)	.	/	/
CCN(CC)C(=O)C12CC3CC(CC(Br)(C3)C1)C2	.	/	/
CN(CCNC(=O)c1cn(C)c2ccc(S(=O)(=O)N(C)C)cc2c1=O)CCc1ccccc1	.	.	.
COc1ccc2c(c1)nc(SCC(=O)c1cccs1)n2C	?	.	.
O=C(CSc1nnc(-c2cccnc2)n1Cc1ccco1)c1ccc(Br)cc1	.	28µM	.
CC(=O)C1=C(C)NC(=O)NC1c1ccc(Cl)cc1 (stereo unspecified)	.	/	/
COc1ccc(-c2cc(-c3ccccc3O)[nH]n2)cc1OC	.	.	.
CC(C)=CCn1cnc2c1c(=O)n(C)c(=O)n2C	.	.	/
COc1cc(/C=N/NC(=O)c2[nH]nc3c2CCc2ccccc2-3)ccc1O	?	.	/
CSc1ccc(NC(N)=S)cc1	.	/	/
Cc1cccc(OCCOCCn2c(-c3ccc(Cl)cc3)nc3ccccc3c2=O)c1C	/	/	.
NNC(=O)c1ccc(CSc2nc3ccccc3[nH]2)cc1	10µM	/	/
CCc1nn(-c2ccccc2)c(N)c1-c1ccc(OC)c(OC)c1	.	.	.
N#Cc1ccc(S(=O)(=O)Nc2ccc3ccccc3n2)cc1	.	/	/
CC(CCC#N)[N+](=O)[O-] (stereo unspecified)	.	.	/
CCOC(=O)c1ccc(N2Cc3ccccc3C2=NC(=O)c2ccncc2)cc1	.	/	/
NC1=NC(=O)/C(=C/c2cn(CCC(=O)O)nc2-c2ccc(F)cc2)S1	.	25µM	.
CCN(CC)c1nc(-c2ccc(C(C)(C)C)cc2)nc2ccccc12	/	/	.
COc1ccccc1C(=O)NCC(=O)n1nc(C)cc1C	.	.	.

Screening results as filed in PubChem.
